Compound activity (PubChem BioAssay)
Abeta rescue: A-beta toxicity reversal in yeast. Potency, µM (titrated, usually from 46.1 µM), hits mostly activators. yeast expressing A-beta42, growth rescue, OD600, 48 h; response scale: 0% DMSO, 100% iron-clioquinol control. 410,000 tested, 0.063% active; further: nearly all actives have a fitted effect of over 55% in size
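Yeast A-beta toxicity model in growth medium with pinned compounds, 48 h at 30 C; growth read as absorbance at 600 nm. Normalized to FeCl3/clioquinol equimolar mix (positive) and DMSO (negative).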
FUS suppressor: rescues growth of FUS-expressing yeast; Potency, µM (doses to about 76.6 µM), actives largely listed as activators; 390,000 tested, 0.24% active; AID 1347120; S. cerevisiae FUS-expressing, growth rescue, OD600, 24 h;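 further: plate controls were DMSO vehicle for no effect and reference control for full effect; nearly all actives have a fitted effect of over 55% in size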
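Read-out: OD at 600 nm after 24hr at 30C, reporting rescue of FUS-induced yeast toxicity. Cells at OD 0.005 in galactose (2%) minimal medium; compounds tested in a dilution series; CP55940 titration from 92uM final as control.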
aSyn yeast inh: rescues yeast growth from alpha-synuclein toxicity. Yeast expressing alpha-synuclein, growth rescue, BacTiter-Glo, 24 h. Potency, µM (doses to about 46.1 µM), inactives show top-dose growth rescue (activation), most hits filed as activators. 370,000 tested, 0.14% active; further: % of control where 0% means no effect; nearly all actives have a fitted effect of over 65% in size
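Rescue of yeast growth: cells expressing toxic alpha-synuclein, induced in galactose at OD600 0.02, incubated with compound 24 h at 30 C. ATP luminescence quantified growth; inhibitors of toxicity appear as activators.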
TDP43 rescue: TDP-43 toxicity inhibition in yeast. TDP-43 expressing yeast growth rescue, BacTiter-Glo, 24 h. Potency, µM (highest dose often 46.1 µM), for inactives: top-dose growth rescue (activation), most hits filed as activators. 410,000 tested, 1.8% active; further: % of control where 0% means no effect; nearly all actives have a fitted effect of over 50% in size
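Cell-based yeast growth screen: TDP-43 expression induced in galactose, inoculum OD600=0.02 after raffinose pregrowth to mid-log. Read-out BacTiter-Glo luminescence at 24 hr, 30 deg C; inhibition of toxicity seen as signal increase.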
An asterisk follows results filed as active. This is a sample that favours compounds with a hit; in the whole collection about 2.1% have one here. The call rests on the fitted dose curve; in most records, active means well fitted curve in the direction sought with a large enough effect; inconclusive means small, poorly fitted or top-dose-only effect, or another doubt; inactive means no such curve, though single readings can be large; an effect the other way counts as inactive or inconclusive. Potency means the concentration at half of the fitted maximal effect.

`COc1ccc2sc(-c3ccccc3OC)c(C#CCCO)c2c1` gave Abeta rescue inactive, FUS suppressor inactive, aSyn yeast inh -12% and TDP43 rescue 20µM*.
`COc1ccc(Nc2nc(N)nc(CSC(=S)N3CCCCC3)n2)cc1` gave Abeta rescue inactive, FUS suppressor inactive, aSyn yeast inh 2% and TDP43 rescue 20%.
Screening CCCN(C(=O)COC(=O)CC1CCCCC1)c1c(N)n(Cc2ccccc2)c(=O)[nH]c1=O returned Abeta rescue inactive, FUS suppressor inactive, aSyn yeast inh -5% and TDP43 rescue 5%.
Screening CC(=O)Oc1ccc(-c2csc(Nc3cccc(C)n3)n2)cc1 returned Abeta rescue inactive, FUS suppressor inactive, aSyn yeast inh -24% and TDP43 rescue 7%.
Screening Cc1cc(C)c(C(=O)N2CCCC(Nc3ccc(F)cc3)C2)o1 (stereo unspecified) returned Abeta rescue inactive, FUS suppressor inactive, aSyn yeast inh 0% and TDP43 rescue 24%.
O=C(Nc1ccccc1)/C(=C/c1ccccc1)c1ccccc1 was read as Abeta rescue inactive, FUS suppressor inactive, aSyn yeast inh -6% and TDP43 rescue 13µM*.
`O=C(CCc1ccccc1)NNc1cc(N2CCCCC2)nc(N2CCCCC2)n1` gave Abeta rescue inactive, FUS suppressor inactive, aSyn yeast inh -1% and TDP43 rescue 3.2µM*.
Screening C[C@]12CCC3c4ccc(O)cc4CCC3C1CC/C2=N\N (stereo partly specified) returned Abeta rescue inactive, FUS suppressor inactive, aSyn yeast inh 1% and TDP43 rescue inconclusive.
Screening OC(c1ccc(F)cc1)c1nc(-c2ccc(F)c(Cl)c2)cs1 (stereo unspecified) returned Abeta rescue inactive, FUS suppressor inactive, aSyn yeast inh -59% and TDP43 rescue -86%.
For COc1ccc(/C=C2\CCOC2=O)cc1 the results were Abeta rescue inactive, FUS suppressor inactive, aSyn yeast inh 2% and TDP43 rescue -19%.
Screening Cc1ccccc1C(=O)NC(=S)NCCc1ccccc1 returned Abeta rescue inactive, aSyn yeast inh -26% and TDP43 rescue inconclusive.
Screening COc1ccc(/C=N/Nc2cc(C)nc(-n3nc(C)cc3C)n2)cc1 returned Abeta rescue inactive, FUS suppressor inactive, aSyn yeast inh inconclusive and TDP43 rescue 20µM*.
Screening O=C(c1ccccc1)N1CCN(c2ccc(Cl)cc2)CC1 returned Abeta rescue inactive, FUS suppressor inactive, aSyn yeast inh 8% and TDP43 rescue inconclusive.
`O=C(COC(=O)/C=C/c1ccco1)NCCc1ccccc1` gave Abeta rescue inactive, FUS suppressor inactive, aSyn yeast inh 3% and TDP43 rescue 16µM*.
`O=C(/C=C\c1ccccc1OC(=O)c1ccccc1F)c1cc2ccccc2o1` gave Abeta rescue inactive, FUS suppressor inactive, aSyn yeast inh 17% and TDP43 rescue 13µM*.
Screening CN(C)CCN(Cc1ccco1)S(=O)(=O)c1ccc(-c2ccc(=O)[nH]n2)s1 returned Abeta rescue inactive, FUS suppressor inactive, aSyn yeast inh 8% and TDP43 rescue 2%.
CCOC(=O)c1ccc(NC(=O)c2cccc3c2C(=O)N(CC2CCCO2)C3)cc1 (stereo unspecified) was read as Abeta rescue inactive, FUS suppressor inconclusive, aSyn yeast inh 3% and TDP43 rescue 22µM*.
Screening CC1CCC(NC(=O)c2ccc(CS(=O)(=O)c3c(Cl)cccc3Cl)o2)CC1 (stereo unspecified) returned Abeta rescue inactive, FUS suppressor inactive and TDP43 rescue 35µM*.
Cc1cc(N2CCN(C(=O)c3cccs3)CC2)c(F)cc1[N+](=O)[O-] was read as Abeta rescue inactive, FUS suppressor inactive, aSyn yeast inh 7% and TDP43 rescue 13µM*.
For COC(=O)c1sc(NC(=O)COc2c(C)cccc2C)nc1C the results were Abeta rescue inactive, FUS suppressor inactive, aSyn yeast inh 10% and TDP43 rescue 20µM*.
